Potency data for 40 compounds are collected here from PubChem BioAssay (Tox21).

SMILES strings stand for the structures. Results filed as inconclusive are left out. Where a call stands in place of a potency, no number is given. Activity calls are given as the source filed them. Calls come from the whole dose curve.

The assay in a line: qHTS assay to identify small molecule agonists of H2AX - cell viability counter screen (AID 1224847). Note: top concentration of the series differs between compounds; nearly all actives have a fitted effect of over 30% in size. Particulars: CHO-K1 viability, CellTiter-Glo luminescence, 3 h; series mostly up to 154 µM. The text has this:
National Center for Advancing Translational Sciences [NCATS]
NIH Chemical Genomics Center [NCGC]
U.S. Environmental Protection Agency [EPA]
National Institutes of Environmental Health Sciences [NIEHS]
National Toxicology Program [NTP]
U.S. Food and Drug Administration [FDA]
HTRF phospho-H2AX (Ser139) assay (Cisbio Bioassays, US) enables the quantitative detection of the histone variant H2AX when phosphorylated on serine 139. When double-stranded DNA breaks, either by ionizing radiation or endogenous physiological processes, H2AX becomes phosphorylated at Ser139. This phospho-Ser139 serves as a sensitive biomarker for the detection of such breaks, localizing the site of DNA repair. So, HTRF phospho-H2AX Ser139 is a pertinent assay to study genome stability, the cell cycle, DNA repair, and it serves as a biomarker for cancer, and to understand aging. Wild type CHO-K1 cells were used to identify the inducers of Phospho-H2AX Ser 139 from the Tox21 compound collections. Also cytotoxicity of the Tox21 10K compound library against the CHO-K1 cell line was tested by measuring the cell viability using CellTiter-Glo assay (Promega, Madison, WI).
Tox21 Assay Protocol Summary:
The CHO-K1 cells suspended in culture medium containing 10% FBS were dispensed at 1000 cells/ 3 ul/well in 1536-well white wall/solid bottom plates (Greiner Bio-One North America, NC) using a Multidrop Combi (Thermo Fisher Scientific Inc., Waltham, MA). After the assay plates were incubated at 37C overnight, 23 nl of compounds at 15 concentrations (from 5-48 columns) or positive control (from 1 to 4 columns) were transferred to the assay plates using a Pintool station (Wako, San Diego, CA) into each well resulting in a final DMSO concentration of 0.76%. After 3hr incubation at 37C, 3 uL/well CellTiter-Glo luminescent cell viability reagent (Promega Corporation, Madison, WI) was added using a Flying Reagent Dispenser (FRD) (Aurora Discovery, CA). After incubation at room temperature for 30 min, the luminescence intensity was read using a ViewLux plate reader (PerkinElmer, Waltham, MA).
In general terms: qHTS replaces the single test concentration by a dilution series.
`CC[C@H](C)[C@H](N)C(=O)O`: the Potency result was “inactive”.
With `c1ccc(-c2nc[nH]c2-c2ccccc2)cc1` the entry was “inactive”; with `CN1CCN(C2=Nc3ccccc3Sc3ccc(Cl)cc32)CC1`, “inactive”.
Regarding `CCOc1ccc2[nH]cc(C(=O)NCc3ccccc3)c(=O)c2n1`, the Potency entry was “inactive”.
As for `Oc1ccc2c(c1)OCO2`, the entry is “inactive”; as for `CC(=O)O[C@@H]1C(=O)O[C@@H]2[C@H]1OC(=O)[C@@H]2OC(C)=O`, “inactive”; as for `CNS(=O)(=O)Cc1ccc2[nH]cc(CCN(C)C)c2c1`, “inactive”.
For the compound `CC(C)(Oc1ccc(Cl)cc1)C(=O)OCCCOC(=O)C(C)(C)Oc1ccc(Cl)cc1`, the Potency entry is “inactive”.
With `CCCCOC(O)CC` (stereo not given) the entry was “inactive”; with `CC(C)CC=O`, “inactive”; with `CCCCCCCCCO`, “inactive”.
Take `CC(=O)NCCCS(=O)(=O)O`: the Potency result was “inactive”.
As for `O=C1Nc2cc(Cl)ccc2Oc2ccccc21`, the entry is “inactive”.
For `CCN(CC)C(C)CN1c2ccccc2Sc2ccccc21` (stereo not given), the Potency entry is “inactive”.
Regarding `CC(=O)SCc1ccco1`, the Potency entry was “inactive”.
`CCCc1ccccc1`: the Potency result was “inactive”.
As for `CCCC(C)C`, the Potency entry was “inactive”.
As for `Nc1ccc(C(=O)N2CC3CC(CN(Cc4ccccc4)C3)C2)cc1`, the entry is “inactive”.
`Cn1c(=O)c2c(ncn2CC(O)CO)n(C)c1=O` (stereo not given): the Potency entry was “inactive”.
Consider `C=C(C)C(=O)OCCOc1ccccc1`, for which the Potency entry is “inactive”.
With `CCCOc1ccc2nc(NC(=O)OC)[nH]c2c1`, the Potency entry is “inactive”.
Consider `O=C(O)Cn1c(C(=O)Nc2nc(-c3ccccc3Cl)cs2)cc2ccccc21`, for which the Potency entry is “inactive”.
In the case of `Cc1ccccn1`, the Potency entry was “inactive”.
With `N#CCCNCCC#N` the entry was “inactive”; with `COc1ccc(OC)c(OC)c1`, “inactive”.
With `C#CCOC(=O)[C@@H](C)Oc1ccc(Oc2ncc(Cl)cc2F)cc1` the entry was “inactive”.
Regarding `C[C@H](CCC(=O)O)[C@H]1CC[C@H]2[C@@H]3[C@H](O)C[C@@H]4C[C@H](O)CC[C@]4(C)[C@H]3CC[C@]12C`, the Potency entry was “inactive”.
As for `O=C(c1ccccc1)c1ccc2n1CCC2C(=O)O` (stereo not given), the Potency result was “inactive”.
`CCCCOc1cc(C(=O)OCCN(CC)CC)ccc1N`: the Potency result was “inactive”.
For the compound `O=C(Nc1ccccc1)OCC(CN1CCCCC1)OC(=O)Nc1ccccc1` (stereo not given), the Potency result was “inactive”.
As to `O=C(c1ccc(O)cc1)c1ccc(O)cc1`, the Potency entry is “inactive”.
Turning to `CCOC(=O)CC(C)C`, the Potency entry was “inactive”.
For `CC(C)=CCCC(C)CC=O` (stereo not given), the Potency entry was “inactive”.
Regarding `CCOc1nc2cccc(C(=O)O)c2n1Cc1ccc(-c2ccccc2-c2nn[nH]n2)cc1`, the Potency result is “inactive”.
With `CC(C)NCC(O)COc1ccc(CC(N)=O)cc1` (stereo not given), the Potency entry is “inactive”.
Turning to `CC(C)(C)C1CCCCC1O` (stereo not given), the Potency result was “inactive”.
As to `CCCCCCCCCC=O`, the Potency entry is “inactive”.
On to `CC(C)(C)c1cc(CCC(=O)OCC(COC(=O)CCc2cc(C(C)(C)C)c(O)c(C(C)(C)C)c2)(COC(=O)CCc2cc(C(C)(C)C)c(O)c(C(C)(C)C)c2)COC(=O)CCc2cc(C(C)(C)C)c(O)c(C(C)(C)C)c2)cc(C(C)(C)C)c1O`, for which the Potency entry was “inactive”.
For the compound `CCCCCCCCN(C)C`, the Potency result was “inactive”.
Take `CCOC(=O)C1=C(C)NC(C)=C(C(=O)OC)C1c1cccc([N+](=O)[O-])c1` (stereo not given): the Potency entry was “inactive”.
